Source: PubChem
CHO-K1 Ca PAM – counter-screen for M1 PAMs: effect in parental CHO-K1 cells; ATP EC20, Fluo-8 calcium fluorescence; 0% at ATP EC20, 100% at ATP max; AID 602247; actives 0.02% (n = 360,000); activation, % at 3 µM;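 active = activation above the run cutoff, the mean activation of all test compounds plus 3 SD, cut at about 40% in these data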;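 note: peak over basal fluorescence ratio in a 140 s read after ATP addition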
M1 PAM – potentiates human M1 receptor response to acetylcholine. activation, % at 3 µM. actives 0.088% (n = 360,000). CHO-K1 hM1, Fluo-8 calcium fluorescence, ACh EC20; 0% = ACh EC20, 100% = maximal ACh. P11229. AID 588819; in the data active = activation above about 19%, passing the limit was not always enough
Target sequence (P11229 whole entry, looked up): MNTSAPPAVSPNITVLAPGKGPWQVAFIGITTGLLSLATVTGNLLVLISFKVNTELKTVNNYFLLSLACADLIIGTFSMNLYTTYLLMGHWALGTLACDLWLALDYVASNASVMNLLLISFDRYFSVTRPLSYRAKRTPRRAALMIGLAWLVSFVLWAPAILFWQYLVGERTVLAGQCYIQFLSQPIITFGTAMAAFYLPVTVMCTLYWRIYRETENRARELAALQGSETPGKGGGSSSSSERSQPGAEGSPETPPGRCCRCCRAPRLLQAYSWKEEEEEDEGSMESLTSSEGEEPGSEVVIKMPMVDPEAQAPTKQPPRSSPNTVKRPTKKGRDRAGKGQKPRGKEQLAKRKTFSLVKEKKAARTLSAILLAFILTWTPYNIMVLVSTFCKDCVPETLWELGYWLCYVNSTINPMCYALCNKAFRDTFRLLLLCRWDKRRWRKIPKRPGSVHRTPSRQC
CHO-K1 Ca antag – nonselective inhibitor or artifact in parental CHO-K1 cells | ATP-induced calcium, Fluo-8 fluorescence | inhibition, % at 3 µM | actives 0.6% (n = 360,000);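 active = inhibition above a per-plate cutoff, the plate's mean sample inhibition plus 3 SD, cut at about 24% in these data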;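 note: 0% = DMSO plus EC80 ATP and 100% = DMSO alone without ATP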
CHRM1 antagonist – blocks human M1 muscarinic receptor; inhibition, % at 3 µM; actives 1.3% (n = 360,000); P11229; CHO-K1 hM1, Fluo-8 calcium fluorescence, ACh EC80 antagonist;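 active = percent inhibition above its own plate's cutoff, namely the mean of that plate's compound wells plus 3 SD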;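 note: peak over basal fluorescence ratio during 140 s after agonist addition; 0% = ACh EC80 plus DMSO and 100% = DMSO alone without agonist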
M1 ag parental – counter-screen for M1 agonists: effect in parental CHO-K1 cells. Fluo-8 calcium fluorescence; scaled to maximal ATP response, vehicle zero. activation, % at 3 µM. actives 0.48% (n = 360,000); in the data active = activation above about 15%;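 note: untransfected CHO-K1 host cells lacking M1 receptor as counterscreen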
CHRM1 agonist – activates human CHRM1 receptor | CHO-K1 hM1, Fluo-8 calcium fluorescence, agonist mode; 0% DMSO, 100% acetylcholine EC100 | P11229 | activation, % at 3 µM | AID 588814 | actives 0.33% (n = 360,000);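 active = activation above the run's mean compound activation plus 3 SD, cut at about 16% in these data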;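 note: peak over basal fluorescence ratio within a 140 s kinetic read after compound addition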
An asterisk follows results filed as active. Shown are actives, neighbours in structure and some others; about 2.3% of the full set was active somewhere.

SMILES	CHO-K1 Ca PAM	M1 PAM	CHO-K1 Ca antag	CHRM1 antagonist	M1 ag parental	CHRM1 agonist
C/C(=C\c1ccccc1)C(=O)Nc1ccc(Cl)cn1	17.7	-8.7	-7.4	31.4*	1.1	-8.7
COC(=O)c1c(C(=O)OC)c(-c2ccccc2)n2c1CS(=O)(=O)C2	-6.4	0.8	26.5*	-0.8	-0.2	-0.8
O=C1c2[nH]nc(-c3ccccc3O)c2C(c2cccc(Cl)c2)N1Cc1ccco1 (centres undefined)	-8.9	8.9	23.8*	3.9	0.1	-2.5
COc1ccc(CCNC(=O)c2ccc(CS(=O)(=O)c3ccc(Cl)cc3)o2)cc1OC	-3.9	-25.0	-0.4	30.1*	16.8*	4.3
CSc1ccc(CN2CCC2(C)C(=O)NC2CCN(Cc3ccccc3)CC2)cc1 (centres undefined)	9.3	-12.8	-5.3	8.8	2.8	-6.2
Cc1ccccc1-n1c(=O)cc(N2CCc3ccccc3C2)[nH]c1=O	12.5	4.4	5.0	-0.7	17.9*	-3.8
CCN(CC)c1c(C)nc2ccc(C(=O)NCc3ccc4c(c3)OCO4)cn12	29.0	-4.1	0.2	0.5	4.6	-5.8
O=C(CCCc1nc2ccccc2s1)NCc1ccccc1	15.3	7.9	3.0	0.5	8.6	-7.0
C=CC[C@H](CC(=O)N(CCO)Cc1ccccc1)C(=O)N[C@H](COC(=O)[C@@H](CC=C)Cc1ccc(F)cc1)Cc1ccccc1	12.2	-3.0	-20.9	9.5	1.4	-1.9
CCCOc1cccc(C(=O)NC(=S)Nc2ccc(N3CCN(C)CC3)cc2)c1	17.5	-30.2	-11.4	58.5*	0.6	-13.2
CCC(c1nnnn1Cc1ccc(OC)cc1)N1CCN(c2ccc(OC)cc2)CC1 (centres undefined)	-14.7	5.9	25.4*	-4.3	0.3	-1.8
CC1CCCCN1CCNC(=O)c1ccc2c(c1)N(Cc1ccccc1F)C(=O)c1ccccc1S2=O (centres undefined)	26.7	-18.4	-16.2	47.8*	3.7	-3.5
C[C@H](NC(=O)c1ncn2c1C(=O)NC[C@H]2C)C(=O)OC(C)(C)C	-10.1	7.3	8.0	-9.5	0.1	-3.3
CCNC(=S)N(Cc1ccccc1)Cc1nc2ccccc2c(=O)[nH]1	-3.5	-11.3	-1.9	28.8	0.6	-3.5
CCC(Oc1ccccc1)C(=O)Nc1ccc(S(=O)(=O)Nc2cc(C)on2)cc1 (centres undefined)	16.4	29.1*	-11.7	-24.8	-0.4	-0.8
O=C(CCC1N=C2c3ccccc3N=C(SCC(=O)NCC3CCCO3)N2C1=O)NCc1ccc(F)cc1 (centres undefined)	-19.9	-0.8	-0.6	4.9	0.2	-1.3
Cc1cccc(N(CC(=O)N2CCN(C)CC2)S(=O)(=O)c2ccccc2)c1	9.6	-3.7	0.6	6.8	0.4	-13.7
CN(C)c1ccc(-c2cccc3nccn23)cc1	15.9	1.4	-8.9	-8.7	0.8	-8.1
CCC(CC)CN1C(N(C)C)=NC[C@@H]1CC(C)C	9.8	2.9	-9.8	15.4	0.0	-11.7
CCOC(=O)N1CCC(NC(=O)c2cc(C(=O)NCc3ccc(F)cc3)ccc2CO)CC1	-0.7	3.4	5.7	-0.1	-1.0	-2.0
O=C1NC(Cc2ccc(O)cc2)c2nc3cc(F)c(F)cc3c(=O)n2-c2ncccc21 (centres undefined)	26.2	5.6	-10.2	1.2	0.8	0.6
COc1ccc(C2(c3ccc(OC)cc3)NC(=O)N(CC(=O)Nc3ccccc3)C2=O)cc1	13.7	3.3	-5.7	3.2	15.5*	1.0
CN(C)[C@H]1CCN([C@H]2CS(=O)(=O)N[C@@H]2COCc2ccccc2)C1	20.8	10.7	10.9	-12.6	0.6	-9.6
Cn1nc(C(F)(F)F)c(C(=O)Nc2ccc(F)cc2F)c1Sc1cccc(C(F)(F)F)c1	-6.1	-15.8	-9.9	34.4*	1.2	-3.7
COc1ccc(C(=O)NCC(=O)N2CCN(c3ccccc3)CC2)cc1	11.0	11.8	-17.4	-15.4	0.8	0.2
SMILES	CHO-K1 Ca PAM	M1 PAM	CHO-K1 Ca antag	CHRM1 antagonist	M1 ag parental	CHRM1 agonist
O=c1nc2ccccc2c(NS(=O)(=O)c2ccccc2)n1-c1ccccc1	-3.2	7.9	2.4	-6.8	-0.1	-1.1
Cc1cccc(Nc2nc(-c3c(C)nc4ccccn34)cs2)c1	-8.1	-23.3	9.9	37.0*	11.8	-4.6
CCOCCCNc1nc2c(c(=O)[nH]c(=O)n2C)n1CCCc1ccccc1	-8.0	-0.8	25.6*	9.7	-0.4	-3.7
N#CC(C#N)=C(Nc1ccc(F)cc1)SCc1cccc(Br)c1	16.1	-9.9	26.0*	23.8	9.7	2.6
CCOC(=O)C1=CCN(S(=O)(=O)c2ccc(C)cc2)C1c1cccc(Br)c1 (centres undefined)	-8.9	-4.5	28.6*	11.2	-0.4	-6.5
CC(C)c1c(O)ccc2c1CC[C@H]1C(C)(C)CCC[C@]21C	-10.5	-2.2	26.5*	-21.5	-0.8	-2.1
Cc1cc2c(cc(C(=O)N3CCC(C(=O)N4CCCC4)CC3)n2Cc2c(F)cccc2Cl)o1	-4.4	-12.7	7.4	30.5*	7.0	-0.8
CCOC(=O)C1CCCN(S(=O)(=O)c2cc(Br)cc3c2N(C(=O)CC)CC3)C1 (centres undefined)	5.0	3.0	6.9	6.6	-0.1	-1.6
O=C(NCc1cccs1)c1cc(-c2ccc(O)cc2)on1	-3.5	4.5	5.3	-15.8	4.9	16.8*
COc1cc(/C=C2/SC(=S)N(Cc3ccccc3)C2=O)cc(Cl)c1O	-19.0	-3.8	2.5	22.9	5.9	24.7*
COc1ccccc1C1OCC(C)([N+](=O)[O-])CO1 (centres undefined)	17.1	2.9	-9.9	-5.7	1.1	-0.3
CCOc1ccc(N(CC(=O)Nc2c(C)n(C)n(-c3ccccc3)c2=O)S(=O)(=O)c2ccc(F)cc2)cc1	1.9	3.8	-5.5	-7.2	0.1	-5.7
COc1cc(NC(=O)c2cc3cccc(OC)c3o2)cc(C(=O)Nc2cccc(C(F)(F)F)c2)c1	3.5	-6.8	1.8	14.3	0.8	-1.9
COc1ccc([N+](=O)[O-])cc1N(CC(=O)NCCCOC(C)C)S(C)(=O)=O	-2.2	10.7	0.5	-7.4	-0.2	-3.4
N=c1c2c(ncn1CCN1CCOCC1)Oc1cc(O)ccc1C2c1ccccc1 (centres undefined)	6.0	-9.6	2.2	29.6*	8.8	0.9
COc1ccc(-c2cn(-c3ccc(Br)cc3)c3[n+]2CCS3)cc1	0.7	-25.3	0.6	44.0*	0.1	-7.9
O=C(O)c1ccsc1Cc1cccs1	-11.2	15.8	8.7	-15.8	-0.2	0.2
